HCV inhibitor: qHTS Assay for Inhibitors of Hepatitis C Virus (HCV). Potency, µM (series often up to 41.8 µM), inactives show at the highest dose activity change, negative = inhibition, actives largely listed as inhibitors. AID 651820, 2012. 340,000 compounds, 3.4% hits. Huh7.5.1 HCVcc-Cre infection, luciferase reporter, 44 h; further: potency means the concentration at half of the fitted maximal effect; on the % scale 0 is the no-effect control and ±100 the full control effect
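Whole-lifecycle infectious HCVcc-Cre system; cells 1,000/well, compound then virus (~0.5 moi) added 4 h after plating, 44 h culture. Luciferase read 15 sec following 15 min substrate incubation, room temp.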
Sm TGR block: qHTS Assay for the Inhibitors of Schistosoma Mansoni Peroxiredoxins; AID 485364, 2010; 360,000 compounds, 3% hits; purified TGR, DTNB reduction, TNB absorbance 405 nm; Schistosoma mansoni thioredoxin glutathione reductase (TGR), Q962Y6; Potency, µM (top dose mostly 114 µM), for inactives: at the highest dose activity change, negative = inhibition, most hits filed as inhibitors; further: potency means the concentration at half of the fitted maximal effect; on the % scale 0 is the no-effect control and ±100 the full control effect; nearly all actives have a fitted effect of over 60% in size
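Kinetic colorimetric format: TGR-catalysed, NADPH-driven DTNB reduction monitored via TNB absorbance. Enzyme dispensed at 20 nM; compound exposure 15 min at room temperature before reaction start.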
SARS PLP yeast: qHTS of Yeast-based Assay for SARS-CoV PLP; S. cerevisiae expressing SARS-CoV PLpro, growth rescue; Potency, µM (highest dose often 32.9 µM), for inactives: at the top dose activity, positive = growth rescue, hits mostly activators; 330,000 compounds, 0.19% hits; AID 485353, 2010; calls by dose curve; further: potency means the concentration at half of the fitted maximal effect; 0% is about no effect; nearly all actives have a fitted effect of over 55% in size
Pf growth 48h: Primary qHTS for delayed death inhibitors of the malarial parasite plastid, 48 hour incubation; P. falciparum luciferase growth in erythrocytes, 48 h; Potency, µM (doses to about 28.7 µM), for the others: top-dose activity change, negative = inhibition, actives largely listed as inhibitors; 310,000 compounds, 5.9% hits; AID 504832, 2011; further: potency means the concentration at half of the fitted maximal effect; on the % scale 0 is the no-effect control and ±100 the full control effect
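Erythrocytes infected with P. falciparum carrying an integrated firefly luciferase reporter (2% hematocrit, 0.1% parasitemia final) were exposed to compounds in RPMI 1640 with 0.5% Albumax at 37 C, 5% CO2. Growth inhibition was scored as reduced luminescence.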
HCMV antiviral: qHTS Assay for inhibitors of the human cytomegalovirus (HCMV); HFF cells, HCMV-luciferase reporter, 72 h; stronger effect = lower value; activity change, negative = inhibition, % at 57.5 µM; 410,000 compounds, 4.5% hits; AID 1259415, 2018; in the data active means activity change below about -60%; inconclusive means no clear call, values can overlap the other calls; inactive means above about -39%; further: on the % scale 0 is the no-effect control and ±100 the full control effect
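After 16 h attachment at 37C, HFF cells received test compound and HCMV-luciferase (1 PFU/cell); reporter luminescence read 72 h later, data normalized against buffer-only and known inhibitor Salinomycin.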
Pf growth 96h: Primary qHTS for delayed death inhibitors of the malarial parasite plastid, 96 hour incubation; P. falciparum luciferase reporter growth, 96 h; Potency, µM (series often up to 28.7 µM), inactives show at the highest dose activity change, negative = inhibition, usual class: inhibitors; 320,000 compounds, 6.9% hits; AID 504834, 2011; further: potency means the concentration at half of the fitted maximal effect; on the % scale 0 is the no-effect control and ±100 the full control effect
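P. falciparum expressing integrated firefly luciferase grown in erythrocytes (2% hematocrit, 0.05% parasitemia final) with compounds for 96 hours at 37 C, 5% CO2. Growth inhibition read as loss of luminescence after adding luciferase detection reagent.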
* marks the source's active call; other numbers are inactive results; ? = inconclusive; / = no result shown; ! = not confirmed by another sample. This is a sample that favours compounds with a hit; in the whole collection about 15% have one here. Unless noted, the call rests on the fitted dose curve; in most records, active means well fitted curve in the direction sought with a large enough effect; inconclusive means small, poorly fitted or top-dose-only effect, or another doubt; inactive means no such curve, though single readings can be large; an effect the other way counts as inactive or inconclusive.

SMILES	HCV inhibitor	Sm TGR block	SARS PLP yeast	Pf growth 48h	HCMV antiviral	Pf growth 96h
Cc1ccc(S(=O)(=O)N(C)C)cc1NC(=O)c1cc(S(=O)(=O)N2CCCCC2)ccc1N1CCOCC1	?	-1%	-1%	-19%	?	?
O=C(Nc1ccc2oc(-c3cccnc3)nc2c1)c1ccc2c(c1)OCCO2	-28%	64%	0%	8.3µM*	-14	?
Cc1cc(Cl)c(S(=O)(=O)NC(C(=O)O)C(C)C)cc1OCC(=O)NC1CCCCC1 (centres undefined)	17%	-7%	-5%	/	17	47%
Cc1ccc(OCC(=O)N/N=C2\CC(=O)CC(C)(C)C2)c(Br)c1	6%	-20%	-5%	-1%	-26	9.3µM*
O=C(NCCCN1CCOCC1)c1ccc(Sc2ccccc2Cl)c([N+](=O)[O-])c1	?	-7%	1%	-14%	?	?
O=c1[nH]n(Cc2ccccc2)c2ccccc12	25%	5%	-1%	3%	9	?
CN(Cc1ccccc1)C(=O)c1[nH]cnc1C(=O)Nc1cccc(Cl)c1	2%	1%	1%	46%	11	?
CCOC(=O)/C(C#N)=C/Nc1ccccc1NS(=O)(=O)c1ccc(C)c(C)c1	18%	-1%	-1%	?	0	2.9µM*
CC(=O)NC12CC3CC(C)(C1)CC(NC(C)=O)(C3)C2	/	7%	-1%	/	-69*	-8%
O=C(O)c1cccc(N2C(=O)CSC2=S)c1	15%	0%	-1%	/	14	5.9µM*
COc1ccccc1C(CNC(=O)c1cccc(S(=O)(=O)Nc2ccc(F)cc2)c1)N1CCCC1 (centres undefined)	?	/	/	/	-7	/
O=C(Cc1ccc(-n2cccc2)cc1)N1CCN(c2ccccc2F)CC1	1%	1%	-8%	19%	9	12µM*
Cc1ccc[n+](CC(=O)c2ccc(-c3ccccc3)cc2)c1	-16%	-6%	-25%	-28%	-68*	?
O=C(Nc1nc(-c2ccc(Cl)s2)cs1)c1ccco1	?	40µM*	-3%	41%	16	60%
COc1ccc(S(=O)(=O)N2CCOCC2)cc1NC(=O)CC(C)c1ccccc1 (centres undefined)	4%	/	2%	/	-3	/
O=C(CCCSc1nnc(SCCCC(=O)c2ccc(F)cc2)s1)c1ccc(F)cc1	10µM*	9%	10%	?	-16	?
CC(C)(C)NC(=O)c1nn2c(C(F)(F)F)cc(-c3ccccc3)nc2c1Br	-15%	-4%	4%	9%	-17	-27%
Cc1ccc(S(=O)(=O)N2CCOCC2)cc1C(=O)OCC(=O)NC1CC1	0%	-12%	-6%	-29%	-1	-6%
COc1ccccc1NC(=O)COc1ccc(C(=O)NCc2ccccc2)cc1OC	?	4%	-4%	13µM*	-23	?
CCOc1ncccc1C(=O)OCC(=O)c1cccc(Br)c1	-4%	5%	-1%	18%	5	6%
Cn1c(CN2CCCC(C(=O)c3ccc4c(c3)OCO4)C2)nc2ccccc21 (centres undefined)	-17%	8%	0%	?	-5	9.3µM*
C=CCN1C(=O)C(=O)N(CC(=O)NCC(=O)Nc2ccc(F)c(F)c2F)C1=O	6%	/	-4%	/	3	/
COc1ccc(C(=O)N[C@H](C(=O)NC2CCCCC2)C(C)C)cc1	22%	/	4%	/	-16	/
CCOC(=O)C1CN(S(=O)(=O)c2ccc(C)cc2)CCN1S(=O)(=O)c1ccc(C)cc1 (centres undefined)	-6%	5%	-1%	?	0	15µM*
NC(=O)c1cccc(-c2cc(Nc3ccc(OC(F)(F)F)cc3)ncn2)c1	?	2%	-3%	13µM*	?	15µM*
SMILES	HCV inhibitor	Sm TGR block	SARS PLP yeast	Pf growth 48h	HCMV antiviral	Pf growth 96h
COc1ccc(N(CC(=O)Nc2cc(C)cc(C)c2)S(=O)(=O)c2ccccc2[N+](=O)[O-])c(OC)c1	20%	-2%	1%	?	24	8.3µM*
CCN(CC)S(=O)(=O)c1ccc(NC(=O)c2ccc(Sc3nncn3C)c([N+](=O)[O-])c2)cc1	-13%	2%	20%	12µM*	-81*	?
CC(C)(C)OC(=O)N1CCC(c2c(C(=O)NCc3cccs3)cnn2-c2cccc(F)c2)CC1	/	2%	/	/	27	/
CN1C[C@@H]2[C@@H]3C(=O)N(C)C(=O)[C@@H]3[C@](Cc3ccccc3)(C1=O)N2C(=O)c1ccccc1	13%	/	/	/	-5	/
O=C(Nc1nc2n(n1)C(c1ccccc1)C=C(c1ccc(Cl)cc1)N2)c1ccco1 (centres undefined)	/	14µM*	/	/	6	/
CN(C)c1ccc(CNS(=O)(=O)c2ccc3[nH]c4c(c3c2)CCCCC4)cc1	/	0%	/	/	-65*	/
CC1=NN(c2ccccc2)C(=O)C1CCC#N (centres undefined)	/	/	/	/	14	/
CC1C/C(=N/Nc2nc3ccccc3[nH]2)CC(C)(C)C1 (centres undefined)	?	-30%	5%	3.7µM*	65	2.1µM*
CCN(CC)S(=O)(=O)c1ccc(OC)c(NC(=S)Nc2ccc(C)c(C)c2)c1	?	-30%	5%	-6%	19	?
CN(C)NC(=S)NC1CCS(=O)(=O)C1 (centres undefined)	21%	23%	1%	-20%	-14	13%
CCOC(=O)N1CCN(c2cc3nccnc3cc2F)CC1	6%	1%	-2%	12%	?	/
Cc1cc(NC(=O)CCSc2nc(-c3ccco3)cc(C(F)(F)F)n2)n(-c2ccccc2)n1	?	-15%	7%	12µM*	?	-16%
N#Cc1cccc(NC(=S)Nc2ccccc2)c1	10%	50µM*	0%	33%	-68*	64%
Cc1cc(S(=O)(=O)c2ccc([N+](=O)[O-])cn2)ccc1Br	?	/	/	/	-98*	/
COCCCn1c(SCC(=O)NC2CCCC2)nnc1-c1ccco1	3%	40µM*	21%	7%	30	0%
Cc1ccc(C(=O)C[n+]2cccc3ccccc32)cc1	-12%	0%	2%	13µM*	67	4.1µM*
CCC(=NCc1ccco1)c1c(O)n(C2CCCCC2)c(=O)[nH]c1=O	-2%	-31%	-10%	?	-29	?
Cc1nn(-c2ccccc2)c(C)c1C(=O)OC(C)C(=O)NC1CCCCC1 (centres undefined)	13µM*	/	-2%	/	-36	/
O=C(NC(=S)Nc1ccc2c(c1)C(=O)c1ccccc1C2=O)c1ccc(F)cc1	5%	-14%	-20%	173%	/	205%

Source: PubChem BioAssay (National Center for Advancing Translational Sciences (NCATS))
